MITF inh – inhibitors of MITF, primary screen, MITF inhibitor project, cell-based, luminescence; inhibition, % (concentration not given with the values); TRPM1 promoter luciferase, 24 h; actives 0.28% (n = 37,000); AID 2240, 2010; in the data active = inhibition above about 85%; inconclusive = no clear call, values can overlap the other calls; inactive = below about 68%;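 note: human melanocyte line stably carrying TRPM1 promoter luciferase reporter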
PD-1 reverse act – activators reversing PD-1 mediated T-cell inhibition, primary screen, luminescence, primary human CD4 T cells, PD-L1 beads | AID 2316, 2010 | activation, % (concentration not given with the values) | 29,000 tested, under 10 active | CellTiter-Glo 96 h; call rule not given here
NOMO-1 viab – NOMO-1 AML cell viability reduction, primary screen, STK33 inhibitor project, CellTiter-Glo luminescence. NOMO-1 AML viability, 72 h. inhibition, % (no concentration beside the values). actives 7.5% (n = 37,000); in the data active = inhibition above about 80%; inconclusive = no clear call, values can overlap the other calls
Hedgehog inh – Hedgehog pathway signaling inhibitors, primary screen, luminescence, Shh-LIGHT2 cells, Gli-luciferase | inhibition, % (concentration not given with the values) | Shh-LIGHT2 Gli-luciferase reporter, 30 h | AID 2313, 2010 | actives 2.1% (n = 22,000);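 active = mean inhibition across valid replicates above about 65%, limit read from the data; inconclusive = mean under the limit, yet half or more replicates past it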;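 note: pathway switched on by Shh-conditioned medium diluted 1 in 25 in low serum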
Numbers stand for hits. Hits are enriched below; roughly 8.1% of the tested compounds scored in any of these assays.

Screening Oc1ccc2c(c1O)OCC1c3cc4c(cc3OC21)OCO4 (centres undefined) returned MITF inh inactive, PD-1 reverse act inactive, NOMO-1 viab 105 and Hedgehog inh inactive.
For COc1ccc2c(c1)OCC(Cc1ccc(OC)c(O)c1)C2=O (centres undefined) the results were MITF inh inactive, NOMO-1 viab 109 and Hedgehog inh inactive.
Cc1ccc(S(=O)(=O)Nc2cccc3c2O[C@H](CN(C)Cc2ccc(Oc4ccccc4)cc2)[C@@H](C)CN([C@H](C)CO)C3=O)cc1 was read as MITF inh inactive, PD-1 reverse act inactive, NOMO-1 viab 99 and Hedgehog inh inactive.
For CC(=O)c1ccccc1OC(=O)CCN1C(=O)C2C3c4ccccc4C(c4ccccc43)C2C1=O (centres undefined) the results were MITF inh inactive and NOMO-1 viab inactive.
For COc1ccc(C2=Cc3ccccc3C(C)(C)O2)cc1 the results were MITF inh inactive, PD-1 reverse act inactive, NOMO-1 viab inactive and Hedgehog inh inactive.
C[C@@H]1CN([C@@H](C)CO)C(=O)c2cc(NS(=O)(=O)c3ccc(Cl)cc3)ccc2O[C@H]1CN(C)Cc1ccc(Oc2ccccc2)cc1 was read as MITF inh inactive, PD-1 reverse act inactive, NOMO-1 viab 109 and Hedgehog inh inactive.
C=C1C(=O)O[C@@H]2C[C@@]3(C)[C@@H](O)C[C@@H](O)C(=C)[C@@H]3C[C@H]12 was read as MITF inh inactive, PD-1 reverse act inactive, NOMO-1 viab 82.8 and Hedgehog inh inactive.
Screening COc1ccc(CN(C)C[C@H]2Oc3c(NC(=O)Nc4ccc(C(F)(F)F)cc4)cccc3C(=O)N([C@H](C)CO)C[C@@H]2C)cc1 returned MITF inh inactive, PD-1 reverse act inactive, NOMO-1 viab 94.3 and Hedgehog inh inactive.
C=CCc1ccc(O[C@@H]2O[C@H](CO)[C@@H](O)[C@H](O)[C@H]2O)c(O[C@@H]2O[C@H](CO)[C@@H](O)[C@H](O)[C@H]2O)c1 was read as MITF inh inactive, PD-1 reverse act inactive, NOMO-1 viab 120 and Hedgehog inh inactive.
Screening C[C@H](CO)N1C[C@H](C)[C@H](CN(C)Cc2ccc(Oc3ccccc3)cc2)Oc2ccc(NC(=O)Nc3ccc(C(F)(F)F)cc3)cc2C1=O returned MITF inh inactive, PD-1 reverse act inactive and NOMO-1 viab 114.
For C/C=C(\CO)C(=O)O[C@H]1[C@H](O)[C@@H](C(=O)OC)O[C@@H]2C[C@H]3OC(n4cnc5c(N)ncnc54)[C@H](OC)[C@H]3O[C@]21O (some centres undefined) the results were MITF inh inactive, PD-1 reverse act inactive, NOMO-1 viab inactive and Hedgehog inh inactive.
Screening O=C1Nc2ccccc2/C1=C\c1c(Cl)[nH]c2ccccc12 returned MITF inh inactive, PD-1 reverse act inactive, NOMO-1 viab 97.3 and Hedgehog inh inactive.
`Cc1ccc(CN2C(=O)C(O)(CC(=O)c3cccc(N)c3)c3cc(Cl)ccc32)cc1` (centres undefined) gave MITF inh inactive, PD-1 reverse act inactive and NOMO-1 viab 133.
`C[C@@H]1CN([C@H](C)CO)C(=O)Cc2cc(NC(=O)CCCCCC(=O)Nc3ccccc3N)ccc2O[C@@H]1CN(C)Cc1ccncc1` gave MITF inh inactive, PD-1 reverse act inactive and NOMO-1 viab inactive.
For COc1ccc(NC(=O)Nc2cccc3c2O[C@@H](CN(C)Cc2ccc(C(F)(F)F)cc2)[C@H](C)CN([C@@H](C)CO)C3=O)cc1 the results were MITF inh inactive, PD-1 reverse act inactive, NOMO-1 viab 98.2 and Hedgehog inh inactive.
`Cc1ccc(S(=O)(=O)N(C)C[C@@H]2Oc3c(NC(=O)NC4CCCCC4)cccc3C(=O)N([C@H](C)CO)C[C@@H]2C)cc1` gave MITF inh inactive, PD-1 reverse act inactive, NOMO-1 viab 91 and Hedgehog inh 107.
Screening Cc1ccccc1NC(=O)CSc1nc(-c2ccc(Cl)cc2)cc(C(F)(F)F)n1 returned MITF inh inactive and NOMO-1 viab 95.
For N#Cc1c(C(F)(F)F)cc(-c2cccs2)oc1=S the results were MITF inh inactive, PD-1 reverse act inactive, NOMO-1 viab inactive and Hedgehog inh inactive.
C[C@@H]1CN([C@@H](C)CO)C(=O)c2cc(NC(=O)Nc3ccc(C(F)(F)F)cc3)ccc2O[C@@H]1CN(C)Cc1ccc(-c2ccccc2)cc1 was read as MITF inh inactive, PD-1 reverse act inactive, NOMO-1 viab 126 and Hedgehog inh inactive.
CCOC(=O)c1sc(SCc2ccccc2)c2c1-c1sccc1N(C)S2(=O)=O was read as MITF inh inactive, PD-1 reverse act inactive, NOMO-1 viab inactive and Hedgehog inh inactive.
C[C@H]1CN([C@@H](C)CO)C(=O)c2cccc(NC(=O)c3nc4ccccc4s3)c2O[C@@H]1CN(C)C(=O)Nc1ccc(C(F)(F)F)cc1 was read as MITF inh inactive, NOMO-1 viab inactive and Hedgehog inh inactive.
Screening Cc1[nH]c(=S)[nH]c1C12CC3CC(CC(C3)C1)C2 returned MITF inh inactive, PD-1 reverse act inactive, NOMO-1 viab inactive and Hedgehog inh inactive.
For C[C@@H]1CN([C@@H](C)CO)C(=O)c2cc(NC(=O)Nc3ccc(C(F)(F)F)cc3)ccc2O[C@H]1CN(C)Cc1ccc(-c2ccccc2)cc1 the results were MITF inh inactive, NOMO-1 viab 118 and Hedgehog inh inactive.
CSc1nc2cc(C)nn2c(-c2ccco2)c1C#N was read as MITF inh inactive, PD-1 reverse act inactive, NOMO-1 viab inactive and Hedgehog inh inactive.
For C[C@H]1CN([C@@H](C)CO)C(=O)c2cc(NS(=O)(=O)c3ccc(F)cc3)ccc2O[C@H]1CN(C)Cc1ccc(-c2ccccc2)cc1 the results were MITF inh inactive, PD-1 reverse act inactive and NOMO-1 viab inactive.
Screening CCOC(=O)CSc1c(-c2cccs2)[nH]c2ccccc12 returned MITF inh inactive, PD-1 reverse act inactive, NOMO-1 viab 139 and Hedgehog inh inactive.
COc1ccc(NC(=O)Nc2ccc3c(c2)C(=O)N([C@@H](C)CO)C[C@H](C)[C@H](CN(C)Cc2ccc(Cl)c(Cl)c2)O3)cc1 was read as MITF inh inactive, PD-1 reverse act inactive, NOMO-1 viab 104 and Hedgehog inh inactive.
Cc1cc(OCC(=O)Nc2ccc(O)cc2C(=O)O)cc(C)c1Cl was read as MITF inh inactive and NOMO-1 viab inactive.
For CC(=O)Nc1ccc(S(=O)(=O)NC2(C(F)(F)F)C(=O)N(c3ccc(C(C)C)cc3)C(C)=C2C(C)=O)cc1 (centres undefined) the results were MITF inh inactive and NOMO-1 viab inactive.
N#Cc1c(SCC(=O)Nc2c(Cl)cccc2Cl)nc2c(c1-c1cccnc1)CCC2 was read as MITF inh inactive, PD-1 reverse act inactive and NOMO-1 viab inactive.
`COc1ccc(CN(C)C[C@@H]2Oc3ccc(NS(=O)(=O)c4ccc(Cl)cc4)cc3CC(=O)N([C@@H](C)CO)C[C@@H]2C)cc1` gave MITF inh inactive, PD-1 reverse act inactive and NOMO-1 viab inactive.
Screening CC(=O)O[C@@H]1C[C@@H](C)[C@](O)(CCC2=CC(=O)OC2)[C@@]2(C)CCCC(C)(C)C12 (some centres undefined) returned MITF inh inactive, PD-1 reverse act inactive, NOMO-1 viab 104 and Hedgehog inh inactive.
